# High-throughput results: PubChem BioAssay, National Center for Advancing Translational Sciences (NCATS)
# Hits are enriched below; roughly 0.79% of the tested compounds scored in any of these assays.
# AmpC inh detg = AmpC beta-lactamase inhibition with detergent present; Potency, µM (series often up to 114 µM), without a hit: top-dose activity change, negative = inhibition, actives largely listed as inhibitors; AID 485294; AmpC hydrolysis of nitrocefin, absorbance 480 nm, 0.01% Triton; 0.041% of 370,000 active;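 note: 0% = no-compound wells and -100% = no-enzyme wells; nearly all actives have a fitted effect of over 25% in size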
# Target sequence (P00811 whole entry, looked up): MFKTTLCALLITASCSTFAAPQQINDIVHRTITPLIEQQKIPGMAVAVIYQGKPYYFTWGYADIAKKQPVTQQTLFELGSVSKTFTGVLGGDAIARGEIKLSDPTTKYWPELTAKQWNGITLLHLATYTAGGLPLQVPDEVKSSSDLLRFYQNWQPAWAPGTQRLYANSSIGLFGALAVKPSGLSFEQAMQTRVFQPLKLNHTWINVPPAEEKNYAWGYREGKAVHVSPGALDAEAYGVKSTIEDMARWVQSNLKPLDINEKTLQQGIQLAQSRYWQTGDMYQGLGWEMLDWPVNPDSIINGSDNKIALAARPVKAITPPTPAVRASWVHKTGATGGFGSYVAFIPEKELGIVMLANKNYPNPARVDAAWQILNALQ
#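 AmpC (5.3 nM in the dispensed reagent) in 20 mM phosphate pH 7.0 with 0.01% (detergent screen) or 0.0001% Triton X-100 was preincubated with compounds for 15 min at room temperature. Nitrocefin was then added from an 800 uM solution, and hydrolysis was followed at 480 nm.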
# RE007 growth inh = less growth of the S. pombe RE007 Vpr strain; AID 651644; Potency, µM (titrated, usually from 92.2 µM), without a hit: at the top dose activity change, negative = less growth, usual class: inhibitors; S. pombe RE007 Vpr strain, BacTiter-Glo ATP luminescence, 24 h; 0.21% of 360,000 active; active = well fitted falling curve with a large enough effect; inconclusive = small, poorly fitted or top-dose-only effect; inactive = no such curve, though single readings can be large or run the other way; note: nearly all actives have a fitted effect of over 50% in size
#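 Fission yeast RE007 carrying one integrated HIV-1 vpr copy, seeded at OD 0.01 in PMG+AL medium with 23 nL pinned compound. Grown 24 h at 30 degrees; viability read by BacTiter-Glo luminescence after 5 min.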
# AMA1 RON2 block = inhibitors of Plasmodium falciparum AMA1-RON2 interaction. AlphaScreen AMA1-biotinylated RON2 peptide binding. Potency, µM (series often up to 58.2 µM), for inactives: at the top dose activity change, negative = inhibition, usual class: inhibitors. 0.2% of 360,000 active. AID 720542;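 note: 0% = vehicle wells and -100% = peptide control; nearly all actives have a fitted effect of over 45% in size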
#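 AMA1 (3D7) with his tag at 25 nM final met compounds first, then biotinylated RON2 peptide at 25 nM; detection used donor plus acceptor beads, 10 µg/mL apiece, read by AlphaScreen after 30 min at room temperature.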
# AmpC no deterg = AmpC beta-lactamase inhibition without detergent; P00811; AmpC nitrocefin hydrolysis, absorbance 480 nm, 0.0001% Triton; Potency, µM (titrated, usually from 57.1 µM), without a hit: top-dose activity change, negative = inhibition, actives largely listed as inhibitors; 0.52% of 330,000 active; AID 485341;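 note: plate controls were no compound for no effect and no enzyme for full effect; nearly all actives have a fitted effect of over 20% in size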
#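 AmpC (5.3 nM in the dispensed reagent) in 20 mM phosphate pH 7.0 with 0.01% (detergent screen) or 0.0001% Triton X-100 was preincubated with compounds for 15 min at room temperature. Nitrocefin was then added from an 800 uM solution, and hydrolysis was followed at 480 nm.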
# * = called active by the depositor; ? = inconclusive; · = no result shown; ! = not active in a repeat; [ ] = remark or other dose. Unless noted, calls come from the whole dose curve; as a rule, active = well fitted curve in the direction sought with a large enough effect; inconclusive = small, poorly fitted or top-dose-only effect, or another doubt; inactive = no such curve, though single readings can be large; an effect the other way counts as inactive or inconclusive. Unless noted, % is set by controls: 0 for no effect and ±100 for the full control effect; potency is the fitted concentration of half-maximal effect.
SMILES,AmpC inh detg,RE007 growth inh,AMA1 RON2 block,AmpC no deterg
Clc1ccccc1C1CC(c2ccccc2)Nc2ncnn21 (configuration not stated),?,4%,-2%,40µM*
Cc1ccc(N2C(=O)CSC23C(=O)N(CC(=O)NCCc2ccccc2)c2ccccc23)cc1C (configuration not stated),11%,·,·,·
CCOC(=O)N1CCC(NC(=O)c2ccc3snnc3c2)CC1,?,-7%,26%,45µM*
O=[N+]([O-])c1ccc(N2CCOCC2)c2c1no[n+]2[O-],·,45µM*,?,·
Cc1c(C(=O)N/N=C/c2ccc(Cl)cc2)[nH]c2ccc(Cl)cc12,-12%,?,37%,14µM*
O=C(Cc1coc2cc3c(cc12)CCC3)OCc1cc(=O)n2c(n1)sc1ccccc12,-1%,-3%,-19%,32µM*
COc1ccccc1N1CCN(Cc2ccc(SC)cc2)CC1,?,-23%,20µM*,7%
CNCc1ccccc1Sc1cccc(O)c1,-17%,-6%,-2%,-15%
Cc1ccc(-c2nc3cnccn3c2Nc2ccccc2)o1,-8%,15%,3%,-4%
N=C1CCC(=N)c2c1c(O)c1ccccc1c2O,-10%,?,20µM*,-53%
CCCN1C(=O)C2(c3ccccc31)c1c(oc3ccccc3c1=O)C(=O)N2CCCOC(C)C (configuration not stated),-5%,·,·,·
Cc1ccc(NC(=O)CSc2nnc(-c3ccc(Br)cc3)o2)c(C)c1,8%,·,·,·
Cc1ccc(Nc2c(-c3ccc(C)o3)nc3cnccn23)cc1,-16%,7.9µM*!,0%,3%
CCN(c1ccccc1)S(=O)(=O)c1cc(NC(=O)CSc2n[nH]c(=O)[nH]c2=O)ccc1Cl,-9%,0%,1%,20µM*
COc1cccc(CNC(=O)c2nnn(CC(=O)Nc3ccc4c(c3)OCO4)c2N)c1,1%,-5%,4%,-60%
Cc1ccc(C)c(N2CCN(c3nc4c(S(=O)(=O)c5ccccc5)nnn4c4ccc(Cl)cc34)CC2)c1,-3%,·,·,·
O=C(Oc1ccc(OC(=O)c2ccco2)c(S(=O)(=O)c2ccc(Br)cc2)c1)c1ccco1,-16%,12%,-2%,-18%
Cc1nn(C(=O)c2ccccc2)c(C)c1S(=O)(=O)N1CCOCC1,1%,·,·,·
Cc1nnc(N2CCC(C(=O)NCc3ccc(F)cc3)CC2)c2nn(-c3ccc(Cl)cc3)c(C)c12,4%,·,·,·
CCOC(=O)C1CCCN(c2c(NCCCN(CC)c3ccccc3)c(=O)c2=O)C1 (configuration not stated),2%,-5%,4%,?
O=C(Nc1cccc(S(=O)(=O)N2CCCCC2)c1)c1ccc(S(=O)(=O)C(F)F)cc1,-14%,3%,-13%,22µM*
Cc1ccc(C)n1-c1nnc(N2CCCC(C(=O)NCc3ccccc3)C2)s1 (configuration not stated),21%,·,·,·
Cc1nc2ccc(S(=O)(=O)NC(C(=O)N3CCN(c4ccc(Cl)cc4)CC3)C(C)C)cc2s1 (configuration not stated),-6%,·,·,·
CC(=O)NC(CCS(C)(=O)=O)C(=O)Nc1cccc2ccccc12 (configuration not stated),?,-8%,-3%,4.5µM*
O=C(NCCOc1cccc2cccnc12)c1cccs1,-10%,-5%,-19%,-20%
SMILES,AmpC inh detg,RE007 growth inh,AMA1 RON2 block,AmpC no deterg
Oc1[nH]c2ccccc2c1N=NC(=S)NCCc1ccccc1,?,·,-5%,25µM*
Clc1ccccc1/C=N/N1CCN(Cc2ccccc2)CC1,?,-12%,-23%,-12%
O=C(O)c1ccccc1SC1CC(=O)N(c2ccc3c(c2)OCO3)C1=O (configuration not stated),-4%,22µM*,9%,-27%
Oc1c(/C=C/C=C/C=Nc2ccccc2)sc(=S)n1Cc1ccccc1,-2%,-1%,-7%,13µM*
CCc1ccc(CN2CCN(Cc3ccc(SC)cc3)CC2)cc1,-13%,6%,13µM*,33%
O=C1NC(=O)N(Cc2ccco2)C(=O)/C1=C/c1cccn1CCOc1ccccc1Cl,-12%,23%,-10%,13µM*
CCc1ccc2oc(-c3ccc(NC(C)=O)cc3)nc2c1,0%,5.6µM*,0%,81%
Cc1cc(C)cc(N2C(=O)CC(Sc3ccccc3C(=O)O)C2=O)c1 (configuration not stated),-2%,11µM*,14%,-34%
CCC(=O)N1CCCc2cc(S(=O)(=O)N3CCC(C(=O)Nc4ccc(F)c(F)c4)CC3)ccc21,-3%,·,·,·
CC1=NN(c2ccccc2)C(=O)/C1=C/N(C)C,-1%,?,3%,-17%
O=C(CSc1nnc(SCc2cccc3ccccc23)s1)N/N=C/c1c[nH]c2ccccc12,-8%,·,5%,-14%
O=C(CSCc1ccccc1)NNC(=S)Nc1cccc(Cl)c1Cl,?,-4%,-9%,0.16µM*
CCN1CCCc2cc(CN(CCN3CCOCC3)C(=S)Nc3ccccc3C)ccc21,9%,6%,61%,4%
COc1ccc(C(=O)CCN2CCN(c3ccccc3F)CC2)cc1,-2%,11µM*,-9%,0%[2.29 µM]
COc1ccccc1N1C(=O)CC(Sc2nccc(C)n2)C1=O (configuration not stated),?,7%,-11%,-17%
COc1ccc(NS(=O)(=O)c2cccc(-c3n[nH]c(=S)n3Cc3ccccc3)c2)cc1,?,-10%,98%,13µM*
O=C(N1CCOCC1)n1nnc2ccccc21,45µM*,-6%,-10%,13µM*
CN(C)c1ccc(CNC(=O)C2(C)Cc3c(-c4cccc(C(F)(F)F)c4)ccnc3O2)cc1 (configuration not stated),·,-13%[18.4 µM],25µM*,·
Cc1cccc(NC(=O)CSc2nnc(-c3ccco3)c(-c3ccco3)n2)c1,8%,9%,?,16µM*
O=C1NC(=O)N(Cc2ccccc2)C(=O)/C1=C\c1ccco1,-15%,1%,?,-26%[11.4 µM]
CN(CCc1ccccn1)C1CC(=O)N(c2ccc(Cl)cc2)C1=O (configuration not stated),-5%,3.2µM*,16%,-5%
COc1ccc(CCNC(=O)CSc2n[nH]c(N)n2)cc1OC,?,7%,14%,-15%
O=C(COC(=O)/C=C/c1cccc(C(F)(F)F)c1)NCc1ccccc1,-14%,-2%,3%,7.9µM*
NC(=O)C(=CNc1nc(-c2ccc(Cl)c(Cl)c2)cs1)C(N)=O,-7%,·,·,14µM*
Cc1cc(C(=O)CSc2nncs2)c(C)n1Cc1ccco1,7%,4%,22µM*,-24%
O=C(NCc1ccccc1Cl)c1ccc2c(c1)N(Cc1ccccc1)CCS2,8%,·,·,·
